From PubChem BioAssay (Tox21) come the findings set out here.

A number with no mark means an inactive call. Results filed as inconclusive are left out. Activity calls are given as the source filed them. Unless noted, calls come from the whole dose curve; as a rule, active = well fitted curve in the direction sought with a large enough effect in the repeat runs; inconclusive = weak or mixed curves; inactive = no such curve, though single readings can be large; an effect the other way counts as inactive or inconclusive.

Test [1] is described as follows: qHTS assay for small molecule agonists of the p53 signaling pathway - cell viability (AID 651633; calls by dose curve;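 note: p53RE-bla HCT reporter cells with a stable beta-lactamase p53 reporter; series mostly up to about 83 µM; nearly all actives have a fitted effect of over 30% in size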). The procedure, abridged:
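p53RE-bla cells were treated with compound for 16 hours at 37 C. Cytotoxicity was then measured as CellTiter-Glo luminescence after 30 min at room temperature.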
(Quantitative high-throughput screening tests each substance at several concentrations.)

Test [2] can be described thus: qHTS assay for small molecules that induce genotoxicity in human embryonic kidney cells expressing luciferase-tagged ATAD5 - cell viability (AID 651634; calls by dose curve; note: nearly all actives have a fitted effect of over 25% in size). The procedure, abridged: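 Viability read: CellTiter-Fluor fluorescence, 30 min at 37C. Cells: HEK293T, luciferase-tagged ATAD5. Exposure: 15.5 hr, 37C, 5% CO2, compound or DMSO vehicle.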
Test [3] in a line: qHTS assay for small molecule disruptors of the mitochondrial membrane potential - cell viability (AID 720634; calls by dose curve; note: nearly all actives have a fitted effect of over 20% in size; note: potency is the fitted concentration of half-maximal effect;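 for activity change, negative = cytotoxicity: human HepG2 liver cancer cells; series mostly up to about 83 µM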). The procedure, abridged:
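HepG2, 1 hr compound, 37 C. ATP luminescence via CellTiter-Glo, 30 min RT, same well as m-MPI.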

A short description of test [4]: qHTS assay for small molecule disruptors of the mitochondrial membrane potential (AID 720635). Note: potency is the fitted concentration of half-maximal effect. The procedure, abridged: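 HepG2 cells exposed to compound 1 hr at 37C, then Mito-MPS dye 30 min. Ratio read of aggregate (540/590 nm) versus monomer (490/535 nm) fluorescence.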
Test [5] in a line: qHTS assay to test for compound auto fluorescence at 590 nm (red) in HepG2 cells (AID 720674). An outline of the steps: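 HepG2 cells, 2,000 per well in MEM with 10% FBS, attached overnight at 37 C, then got 23 nL compound or DMSO. After 1 hr at 37 C, 5% CO2, red fluorescence was read at 540/590 nm against Rose Bengal sodium as reference.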
Test [6] is described as follows: qHTS assay to test for compound auto fluorescence at 535 nm (green) in HepG2 cells (AID 720675).
The nature of test [7]: qHTS assay to test for compound auto fluorescence at 460 nm (blue) in HEK293 cells (AID 720678). The procedure, abridged:
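Blue-channel (Ex/Em 405/460 nm) intensity measured in HEK293 cultures after overnight compound exposure at 37C; signal expressed relative to triamterene. Cells plated 2,000 per well in 10% dialyzed FBS medium and allowed 4-5 hr to attach.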

Test [8] in a line: qHTS assay to test for compound auto fluorescence at 590 nm (red) in HEK293 cells (AID 720679). The procedure, abridged: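 Red-channel autofluorescence (Ex/Em 540/590 nm; Rose Bengal sodium reference) was measured after overnight 37C, 5% CO2 exposure of attached HEK293 cells, 2,000 per well in medium with 10% dialyzed FBS.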
Test [9] can be described thus: qHTS assay for small molecules that induce genotoxicity in human embryonic kidney cells expressing luciferase-tagged ATAD5 (AID 651632). Note: nearly all actives have a fitted effect of over 15% in size. Note: potency is the fitted concentration of half-maximal effect. An outline of the steps: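 Luminescent reporter readout, HEK293T ATAD5-luc line: 16 hr drug exposure (37C, 5% CO2) followed by Amplite, 30 min RT.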
% is set by controls: 0 for no effect and ±100 for the full control effect.

On to `CCCCCCCCC(=O)OCC(C)OC(=O)CCCCCCCC` (stereo not given), for which the Potency result in test [1], in test [2], in [3], in test [4] and in test [7] was “inactive” throughout. The compound was classed as inactive in test [5], in [6] and in [8].

As to `CC(C)(C)c1ccc(CCC=O)cc1`, the Potency entry in test [9], in test [2], in test [3], in test [4] and in test [7] was “inactive” in each case. Besides, the compound was classed as inactive in test [5], in [6] and in test [8].

On to `CC(=O)CC/C=C(\C)CC/C=C(\C)CC/C=C(\C)CCC=C(C)C`, for which the Potency result in [1], in test [3], in test [4] and in test [7] was “inactive” in each case. The outcome in [5], in test [6] and in test [8] was inactive.

For `CCC1=C(C)CN(C(=O)NCCc2ccc(S(=O)(=O)NC(=O)NC3CCC(C)CC3)cc2)C1=O` (stereo not given), the Potency result in test [1], in test [2], in test [3] and in test [7] was “inactive” each time. Moreover, the call in [5], in test [6] and in [8] was inactive.

In the case of `CC(C)=CCC[C@H](C)CCO`, the Potency result in [3] and in test [7] was “inactive” throughout. In addition, the compound was classed as inactive in test [6] and in [8].

In the case of `O=C(NC1CCN(CCc2c[nH]c3ccccc23)CC1)c1ccccc1`, the Potency entry in test [9], in test [2], in test [3] and in [7] was “inactive” each time. The result in [5], in test [6] and in test [8] was inactive.

For the compound `CCCc1nc(C)c2c(=O)[nH]c(-c3cc(S(=O)(=O)N4CCN(CC)CC4)ccc3OCC)nn12`, the Potency result in [3], in test [4] and in [7] was “inactive” each time. Also, the call in [5], in test [6] and in [8] was inactive.

Regarding `Nc1ccccc1Nc1ccccc1`, the Potency entry in [9], in test [3] and in [7] was “inactive” throughout. Further, the compound was classed as inactive in test [5], in test [6] and in test [8].

Regarding `CC(C(=O)O)c1ccc(/C=C2\CCCCC2=O)cc1` (stereo not given), the Potency result in test [1], in test [2], in [3] and in test [7] was “inactive” in each case. In addition, the compound was classed as inactive in test [5], in [6] and in [8].

Turning to `Cc1nc2sccn2c(=O)c1CCN1CCC(=C(c2ccc(F)cc2)c2ccc(F)cc2)CC1`, the Potency entry in test [2], in test [3] and in test [7] was “inactive” throughout. The call in test [6] and in test [8] was inactive.

`O=S(=O)(O)c1cc(Cl)c(Cl)cc1Cl`: the Potency entry in [1], in [2], in test [3] and in test [7] was “inactive” throughout. In addition, the compound was called inactive in test [6] and in test [8].

For the compound `COc1ccc(CN(CCN(C)C)c2ncccn2)cc1`, the Potency result in test [1], in test [2], in test [3] and in [7] was “inactive” in each case. Further, the result in test [5], in test [6] and in test [8] was inactive.

Turning to `COc1ccc(/C=C/c2cc(OC)cc(=O)o2)cc1`, the Potency entry in test [1], in test [2], in test [3], in test [4] and in test [7] was “inactive” throughout. The outcome in test [5], in [6] and in test [8] was inactive.

On to `C=C[Si](OCC)(OCC)OCC`, for which the Potency entry in [1], in [2], in test [3] and in [7] was “inactive” throughout. The compound was called inactive in [5], in [6] and in [8].

As for `O=C(Cl)c1ccc(F)c(Cl)c1`, the Potency entry in test [1], in [2], in test [3] and in [7] was “inactive” in each case. Further, the call in test [6] and in [8] was inactive.

`Oc1ccc(Oc2ccccc2)cc1`: the Potency result in test [1], in test [2], in [3] and in test [7] was “inactive” in each case. In addition, in test [4], the Potency was 20.6 µM (active). For the same compound, the result in test [5], in test [6] and in test [8] was inactive.

As for `Nc1ccc(C(=O)Oc2ccccc2)c(O)c1`, the values for the Potency in test [9] and in test [4] were 9.44 µM (active) and 29.8 µM (active), respectively. The Potency entry in test [1] and in test [7] was “inactive” in each case. Also, the compound was classed as inactive in test [5], in [6] and in test [8].

Take `O=C(O)c1ccc2c(c1)nc(C(=O)NC1CCN(C3CC3)CC1)n2Cc1cc(-c2ccc(Cl)s2)on1`: the Potency entry in test [9], in test [2] and in test [3] was “inactive” each time. In addition, the fluorescence, % of fluorescein control in [6] was -0.0395% [at 18.6 µM]. For the same compound, the fluorescence, % of triamterene in [7] is 0.0005% [at 18.6 µM]. The fluorescence, % of fluorescent control in test [8] is 0.147% [at 18.6 µM].

Take `Cc1c(Nc2ncccc2C(=O)O)cccc1C(F)(F)F`: the Potency entry in test [9], in [2] and in test [3] was “inactive” in each case. Moreover, in [4], the Potency is 9.02 µM (active). In addition, in test [5], the fluorescence, relative to Rose Bengal was 0.539% [at 18.6 µM]. For the same compound, the fluorescence, % of fluorescein control in [6] was -0.0599% [at 18.6 µM]. Also, the fluorescence, % of triamterene in test [7] is 0.0756% [at 18.6 µM]. Further, in test [8], the fluorescence, % of fluorescent control was 0.0414% [at 18.6 µM].

For the compound `C=Cc1ccc(C=C)cc1`, the Potency result in test [1], in test [3], in [4] and in test [7] was “inactive” in each case. Also, the outcome in test [6] and in [8] was inactive.

For the compound `c1ccc(-c2ccc(-c3ccccc3)cc2)cc1`, the Potency entry in [1], in test [2] and in test [3] was “inactive” each time. Further, in [5], the fluorescence, relative to Rose Bengal is -0.399% [at 18.6 µM]. Further, the fluorescence, % of fluorescein control in test [6] is -0.0708% [at 18.6 µM]. In addition, the fluorescence, % of triamterene in test [7] is -0.0124% [at 18.6 µM]. Besides, in test [8], the fluorescence, % of fluorescent control was 0.554% [at 18.6 µM].

For the compound `N#Cc1ccc(CC(=O)c2cccc(C(F)(F)F)c2)cc1`, the Potency entry in test [1], in test [2] and in [7] was “inactive” throughout. In addition, the Potency in [3] was 48.6 µM (active). Also, the outcome in test [5], in test [6] and in test [8] was inactive.

As to `Clc1nc2ccccc2nc1Cl`, the Potency entry in [1], in [3] and in test [7] was “inactive” in each case. Moreover, the outcome in test [5], in [6] and in test [8] was inactive.

In the case of `C=CC(=O)OCCCCCCCCCC`, the Potency entry in test [1], in [3], in [4] and in [7] was “inactive” in each case. Further, the compound was called inactive in [5], in test [6] and in [8].

Take `CCC[Si](OC)(OC)OC`: the Potency entry in [1], in test [2], in [3], in test [4] and in [7] was “inactive” throughout. The compound was classed as inactive in test [5], in [6] and in [8].

Take `COc1ccc(C(=O)Nc2ccccc2)cc1[N+](=O)[O-]`: the Potency result in [1], in test [2] and in test [7] was “inactive” in each case. In test [4], the Potency is 2.75 µM (active). Further, the compound was classed as inactive in test [6] and in test [8].

For `CCCC1CCOC(C)S1` (stereo not given), the Potency result in test [9], in test [3], in test [4] and in test [7] was “inactive” each time. Besides, the result in test [5], in [6] and in [8] was inactive.

On to `COC=O`, for which the results for the activity change, negative = cytotoxicity in test [1] and in [3] were 21.3% [at 8.08 µM] and 7.15% [at 8.08 µM], respectively. In test [2], the activity, negative = cytotoxicity is 20.8% [at 8.08 µM]. Also, in test [5], the fluorescence, relative to Rose Bengal was 0.0697% [at 9.17 µM]. Further, the fluorescence, % of fluorescein control in test [6] is 0.016% [at 9.17 µM]. Further, the fluorescence, % of triamterene in [7] was -0.185% [at 9.17 µM]. Further, the fluorescence, % of fluorescent control in test [8] was 0.13% [at 9.17 µM].

In the case of `CCOc1ccc2c(c1)C(C)CC(C)(C)N2` (stereo not given), the Potency result in [9], in [2], in test [3] and in test [7] was “inactive” throughout. For the same compound, the call in test [6] and in test [8] was inactive.
